Laboratory results taken from ChEMBL document CHEMBL5308541, “MAIP: An Open-Source Tool to Enrich High-Throughput Screening Output and Identify Novel, Druglike Molecules with Antimalarial Activity” (ACS Med Chem Lett, 2023).
About 410 (8.5%) of roughly 4,800 compounds showed an effect of 50% or more. What follows is part of a selection rich in strong results, with near analogues and random picks from the rest.

These compounds were tested on Plasmodium falciparum (assay: Confirmatory screen in NF54 pLDH assay, in single point, at 2uM, 72h). Details: timepoint 72 hour.
Type: functional, Erythrocyte

Row | Compound | % Inhibition [%]
1 | CN(CCCc1cc(-c2ccc(F)cc2)n[nH]1)CC1CCNCC1 | 17
2 | COCCCN1CCC(Nc2ncnc3cc(C)c(C)cc23)CC1 | 94
3 | COc1ccc2cc(-c3cc(N)ccn3)[nH]c2c1 | 89
4 | Clc1cccc(N2CC[C@H](CNC3CCN(Cc4ccco4)CC3)C2)c1 | 97
5 | CCCc1cccc(CNC2CCN(C3CCN(C)CC3)CC2)c1 | 71
6 | Fc1ccc(N2CCC(N[C@@H]3COC4(CCNCC4)C3)CC2)cc1F | 6
7 | OC[C@H](CNCc1cc2ccc(F)cc2[nH]1)c1ccccc1Cl | 82
8 | Cc1noc(-c2ccnc(NC[C@@H](c3ccccn3)N3CCOCC3)c2)n1 | 100
9 | Cc1ccc2[nH]c(-c3cc4n(n3)CCN(c3ccnc(N)n3)C4)nc2c1C | 97
10 | Cc1cc(O)c(Cl)cc1-c1ccc2nccc(N)c2c1 | 100
11 | Cc1ccn2cc(-c3ccc(N4CCC(NCc5cccnc5)CC4)cc3)nc2c1 | 102
12 | N#Cc1ccc(N2C[C@H](COCC3CC3)C3(CCN(Cc4cccc(O)c4)CC3)C2)cc1C(F)(F)F | 89
13 | COCCN1CC[C@H](CNC2CCN(c3ncc4ccc(F)cc4n3)CC2)C1 | 71
14 | C[C@@H](CNC1CCN(C2CCN(C)CC2)CC1)c1cccc(Cl)c1 | 103
15 | Cc1cc(F)ccc1N1CCC(NCCCNc2cccnc2)CC1 | -2
16 | Nc1nc(NCC2CCN(CCc3ccccc3)CC2)cc([C@H]2C[C@@H](N)C2)n1 | 26
17 | CN(C)C1(CNc2nc(C(F)(F)F)nc3cc4c(cc23)OCO4)CCCCCC1 | 49
18 | Cc1cc(N2CCC(N(C)Cc3cc(-c4ccccc4)n[nH]3)CC2)nc(N)n1 | 52
19 | COc1ccc2[nH]cc(C3=CCN(c4ccc5nnc(-c6ccccc6F)n5n4)CC3)c2c1 | 41
20 | CCOc1ccc2nc(CN(CC)CC3CCN(C4CCN(C)CC4)CC3)ccc2c1 | 99
21 | CCN1CCC[C@H](Nc2cccc(-n3ccnc3)n2)C1 | 32
22 | N[C@H]1CC[C@@H](NC2CCN(c3ccc(F)c(F)c3)CC2)CC1 | 35

Row | Compound | % Inhibition [%]
23 | Brc1cccc(NCCNC2CCN(Cc3cccnc3)CC2)c1 | 41
24 | CC1(N2CCC2)CCC(NC[C@H]2CCN(Cc3ccccc3)C2)CC1 (stereo not given in full) | 66
25 | c1ccc(CCC23CN(Cc4ccccn4)CC2CN(Cc2ccns2)C3)cc1 (stereo not given) | 88
26 | CNc1nc(C)c(-c2ccnc(Nc3cccc(S(C)(=O)=O)c3)n2)s1 | 45
27 | CCCN(CCN1CCN(CC)CC1)c1nc(-c2ccccn2)nc2c1CCC2 | 10
28 | Cc1nc2ccc(Oc3ccccc3)cc2c(O)c1CN(C)C1CCN(C)CC1 | 28
29 | O=C(NCC1CC1)c1cc2c(OCc3ccc(Cl)cc3)cccc2[nH]1 | 53
30 | Cc1cnccc1NCCNCc1cccc(OCCCCN2CCOCC2)c1 | 95
31 | Nc1ccc(-c2cc(OC(F)(F)F)ccc2O)cn1 | 14
32 | Cc1cccc(N2CCC(NCc3cc(C)cc(CN4CCN(C)CC4)c3C)CC2)c1 | 84
33 | Cc1ccccc1-c1cccc(CNCCCN2CCC[C@H](O)C2)c1 | 17
34 | Brc1ccc2[nH]c3c(c2c1)CCCC3NC1CCc2[nH]cnc2C1 (stereo not given) | 104
35 | c1ccc(CN2CCC(CCNC[C@@H]3CCCN4CCCC[C@H]34)CC2)cc1 | 63
36 | Cc1ccc2nc(NC[C@H]3CCN(C4CC4)C3)cc(C)c2c1 | 100
37 | Cn1cncc1[C@@H]1CNC[C@H]1CNC(=O)c1ccccc1NC1CCCCC1 | 73
38 | CCOc1ccc2nc(N3CCC(N4CCC([C@H](O)c5cccnc5)CC4)CC3)nc(C)c2c1 | 8
39 | CCc1cc(NCCc2nc3cc(F)ccc3[nH]2)nc(-c2ccccn2)n1 | 9
40 | COc1cc2nc(NCC3(N4CCN(C)CC4)CCCC3)cc(C)c2cc1OC | 103
41 | Cc1nc(-c2ccccn2)nc(NC2CCN(CC(F)F)CC2)c1C | 24
42 | CCN1CCC(N2CCC(C(=O)NCCc3ccc(OC(F)(F)F)cc3)CC2)CC1 | 53
43 | CN(CCCn1ccnc1)c1ccnc2cc(Br)ccc12 | 98
44 | CNc1nc(N[C@H]2CCCN(Cc3ccc(Cl)cc3)C2)nc2c1CCC2 | 100

Row | Compound | % Inhibition [%]
45 | O=C(NCCN1CCCCC1)c1cccc(-c2cnc3ccc(F)cn23)c1 | 21
46 | C[C@H](Nc1nc(N)c2ccccc2n1)c1cccc(-n2cncn2)c1 | 29
47 | c1ccc2c(CNCCC3CCN(c4ccncc4)CC3)csc2c1 | 95
48 | c1ccc(CNc2ccc(-c3noc(C45CCCN(CCC4)C5)n3)cn2)cc1 | 99
49 | COc1ccc2c(O)c(Br)c(C)nc2c1 | 72
50 | CCN1CCN([C@H]2CCN(c3ccnc4ccncc34)C2)CC1 | 98
51 | CN1CCN(CCCCNC2CC3CCC(C2)N3Cc2ccccc2)CC1 (stereo not given) | 41
52 | COc1ccc2nc(C)cc(NCc3cccc(NC(=O)c4ccco4)c3)c2c1 | 105
53 | CC(C)CCOc1ccc2[nH]c(-c3cc(N4CCC[C@@H]4CS(C)(=O)=O)ccn3)cc2c1 | 98
54 | COc1ccc2c(N3CC[C@H](CN4CCCC4)C3)ccnc2c1 | 102
55 | CN1CCN(CCNC2CCN3CCCC3C2)C(c2ccccc2)C1 (stereo not given) | 28
56 | O=C(Nc1cnc2c(c1)COCC2)c1cc2c(OC(F)(F)F)cccc2[nH]1 | 102
57 | COCCNc1nc(N[C@@H](C)c2ccccc2)c2ccccc2n1 | 92
58 | c1ccc(-c2ccnc(C3CCN(CC45CNCC4C5)CC3)n2)cc1 (stereo not given) | 96
59 | c1ccc2c(Nc3ccc4[nH]cnc4c3)c3ccccc3nc2c1 | 102
60 | Cc1ccc2nc(-c3cccc(NC(=O)c4ccc(OC(F)(F)F)c(Cl)c4)c3)[nH]c2n1 | 74
61 | CCCN1CCC(N2CC(c3cccnc3)C(c3nc(C4CCCC4)no3)C2)CC1 (stereo not given) | 10
62 | CCNc1cc(C)nc(NCCNC(=O)Nc2cc(F)cc(F)c2)n1 | 92
63 | Cc1cc(O)c(Cl)cc1-c1cccc2c(N)ccnc12 | 94
64 | c1cc(CNC2CCN(C[C@H]3CCOC3)CC2)c2cc[nH]c2c1 | -13
65 | OCCN1CCC(NCCc2cc(Cl)cc(Cl)c2)CC1 | 30
